Source: the supplement of paper PMC10849652
Targets with a hit are over-represented here; the source holds about 7,900 in all. About 0.6% of all pairs of compound and target were hits. Unmarked numbers belong to inactive results.

Key:
Assay in all cases: log2 fold change, soluble protein after heating vs DMSO (PISA); higher = thermal stabilisation; K562 cells, 10 uM, 30 min; active = over 0.2 and 3.5 SD of the protein, either way, in both replicates (recomputed)
[1] = compound: CS(=O)(=O)c1ccc(-c2cnc(N)c(C(=O)Nc3ccccc3)n2)cc1
Procedure, shortened: (§1)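 Values are thermal stability changes relative to control samples and are taken from duplicates. They are stated as log2 fold changes. Before quantification by TMTpro 16plex LC-MS/MS with equalised channel sums, K562 cells at 2×10^6 cells/mL were treated with 10 μM compound for 30 min, heated in aliquots for 3 min across 48°C-58°C, pooled, extracted in PBS with 0.5% NP-40 at 4°C, and centrifuged at 21,000xg for 90 min to give the soluble supernatant.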

[2] = compound: C[C@@H](Oc1cc(-c2cnn(C3CCNCC3)c2)cnc1N)c1c(Cl)ccc(F)c1Cl [crizotinib]
Procedure, shortened: as §1

[3] = compound: C[C@@H]1COCCN1C2=NC(=NC(=C2)C3(CC3)S(=O)(=O)C)C4=C5C=CNC5=CC=C4
Procedure, shortened: as §1

[4] = compound: C[C@H](C1=CC=C(C=C1)C(=O)NC2=C3C=CNC3=NC=C2)N
Procedure, shortened: as §1

[5] = compound: C[C@H](Nc1ncnc2nc[nH]c12)c1cc2cccc(Cl)c2c(=O)n1-c1ccccc1 [duvelisib]
Procedure, shortened: as §1

[6] = compound: Cc1cc(Nc2cc(CN3CCOCC3)c3nc(C)c(Cc4ccc(Cl)cc4F)n3n2)n[nH]1 [gandotinib]
Procedure, shortened: as §1

[7] = compound: Cc1cc(Nc2cc(N3CCN(C)CC3)nc(Sc3ccc(NC(=O)C4CC4)cc3)n2)n[nH]1 [tozasertib]
Procedure, shortened: as §1

[8] = compound: Cc1cc(SCc2sc(-c3ccc(C(F)(F)F)cc3)nc2C)ccc1OCC(=O)O
Procedure, shortened: as §1

[9] = compound: Cc1ccc(-n2nc(C(C)(C)C)cc2NC(=O)Nc2ccc(OCCN3CCOCC3)c3ccccc23)cc1 [doramapimod]
Procedure, shortened: as §1

[10] = compound: Cc1ccc(C(=O)N(CCCN)[C@@H](c2nc3cc(Cl)ccc3c(=O)n2Cc2ccccc2)C(C)C)cc1 [ispinesib]
Procedure, shortened: as §1

[11] = compound: Cc1ccc(NC(=O)c2ccc(CN3CC[C@H](N(C)C)C3)c(C(F)(F)F)c2)cc1Nc1nccc(-c2cncnc2)n1 [bafetinib]
Procedure, shortened: as §1

[12] = compound: Cc1cccc(CC(=O)N2CCc3c2ccc(-c2cn(C)c4ncnc(N)c24)c3F)n1
Procedure, shortened: as §1

[13] = compound: Cc1cn(-c2cc(NC(=O)c3ccc(C)c(Nc4nccc(-c5cccnc5)n4)c3)cc(C(F)(F)F)c2)cn1 [nilotinib]
Procedure, shortened: as §1

[14] = compound: Cc1nc(Nc2n[nH]c3c2CN(C(=O)N[C@H](CN(C)C)c2ccccc2)C3(C)C)c2sccc2n1
Procedure, shortened: as §1

[15] = compound: Cc1nc(Nc2ncc(C(=O)Nc3c(C)cccc3Cl)s2)cc(N2CCN(CCO)CC2)n1 [dasatinib]
Procedure, shortened: as §1

[16] = compound: Cc1ncc(-c2ccnc(Nc3ccc(S(C)(=O)=O)cc3)n2)n1C(C)C
Procedure, shortened: as §1

[17] = compound: Cn1cc(-c2ccc3c(c2)CCN3C(=O)Cc2cccc(C(F)(F)F)c2)c2c(N)ncnc21
Procedure, shortened: as §1

[18] = compound: Cn1cc(-c2ccc3nnc(C(F)(F)c4ccc5ncccc5c4)n3n2)cn1
Procedure, shortened: as §1

[19] = compound: Cn1cncc1[C@@](N)(c1ccc(Cl)cc1)c1ccc2c(c1)c(-c1cccc(Cl)c1)cc(=O)n2C [tipifarnib]
Procedure, shortened: as §1

[20] = compound: FC(F)(F)c1ccc(/C=C/c2nc(COc3ccc(CCCCn4ccnn4)cc3)co2)cc1 [mubritinib]
Procedure, shortened: as §1

UniProt P33240, sequence (P33240 whole entry, looked up): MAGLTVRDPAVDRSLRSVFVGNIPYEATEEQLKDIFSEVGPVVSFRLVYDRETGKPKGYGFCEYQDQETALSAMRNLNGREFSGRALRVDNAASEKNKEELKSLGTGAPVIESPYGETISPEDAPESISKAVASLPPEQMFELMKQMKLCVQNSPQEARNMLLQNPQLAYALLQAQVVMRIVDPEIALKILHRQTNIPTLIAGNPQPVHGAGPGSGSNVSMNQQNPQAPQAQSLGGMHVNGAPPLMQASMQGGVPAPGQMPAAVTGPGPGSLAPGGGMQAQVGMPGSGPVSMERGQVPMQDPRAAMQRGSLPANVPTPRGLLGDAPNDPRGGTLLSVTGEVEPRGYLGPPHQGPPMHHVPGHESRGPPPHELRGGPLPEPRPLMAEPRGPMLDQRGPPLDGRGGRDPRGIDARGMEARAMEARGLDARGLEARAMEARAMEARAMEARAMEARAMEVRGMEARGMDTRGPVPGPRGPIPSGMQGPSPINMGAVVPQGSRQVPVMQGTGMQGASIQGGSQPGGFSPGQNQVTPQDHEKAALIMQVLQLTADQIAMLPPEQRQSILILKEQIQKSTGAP
UniProt Q96SZ6, sequence (Q96SZ6 whole entry, looked up): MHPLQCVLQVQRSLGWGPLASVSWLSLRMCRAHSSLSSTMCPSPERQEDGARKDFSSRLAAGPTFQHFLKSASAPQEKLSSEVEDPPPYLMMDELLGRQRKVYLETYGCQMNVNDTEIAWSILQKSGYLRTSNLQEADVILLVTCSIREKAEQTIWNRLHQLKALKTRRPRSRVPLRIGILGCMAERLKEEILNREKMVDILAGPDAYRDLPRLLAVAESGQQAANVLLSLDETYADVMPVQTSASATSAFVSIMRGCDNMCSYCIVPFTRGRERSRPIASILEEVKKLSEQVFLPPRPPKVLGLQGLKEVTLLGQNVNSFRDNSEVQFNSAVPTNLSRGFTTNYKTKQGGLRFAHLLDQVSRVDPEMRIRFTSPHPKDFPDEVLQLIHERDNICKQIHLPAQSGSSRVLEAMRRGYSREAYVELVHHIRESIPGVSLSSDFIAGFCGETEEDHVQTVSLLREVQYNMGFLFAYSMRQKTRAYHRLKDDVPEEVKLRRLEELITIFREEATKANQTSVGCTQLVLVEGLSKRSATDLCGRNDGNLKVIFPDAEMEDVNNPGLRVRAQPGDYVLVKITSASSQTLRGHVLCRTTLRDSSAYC
UniProt Q99653, sequence (Q99653 whole entry, looked up): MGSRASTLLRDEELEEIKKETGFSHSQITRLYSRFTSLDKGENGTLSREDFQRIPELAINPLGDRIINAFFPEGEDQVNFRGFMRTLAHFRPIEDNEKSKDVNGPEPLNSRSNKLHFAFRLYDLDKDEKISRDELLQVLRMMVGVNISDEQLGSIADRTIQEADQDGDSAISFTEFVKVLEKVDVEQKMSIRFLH
UniProt Q5JTJ3, sequence (Q5JTJ3 whole entry, looked up): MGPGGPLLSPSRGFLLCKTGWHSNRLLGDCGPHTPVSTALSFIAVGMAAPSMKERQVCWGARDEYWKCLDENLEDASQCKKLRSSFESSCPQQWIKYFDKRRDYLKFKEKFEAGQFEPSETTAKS
UniProt O15234, sequence (O15234 whole entry, looked up): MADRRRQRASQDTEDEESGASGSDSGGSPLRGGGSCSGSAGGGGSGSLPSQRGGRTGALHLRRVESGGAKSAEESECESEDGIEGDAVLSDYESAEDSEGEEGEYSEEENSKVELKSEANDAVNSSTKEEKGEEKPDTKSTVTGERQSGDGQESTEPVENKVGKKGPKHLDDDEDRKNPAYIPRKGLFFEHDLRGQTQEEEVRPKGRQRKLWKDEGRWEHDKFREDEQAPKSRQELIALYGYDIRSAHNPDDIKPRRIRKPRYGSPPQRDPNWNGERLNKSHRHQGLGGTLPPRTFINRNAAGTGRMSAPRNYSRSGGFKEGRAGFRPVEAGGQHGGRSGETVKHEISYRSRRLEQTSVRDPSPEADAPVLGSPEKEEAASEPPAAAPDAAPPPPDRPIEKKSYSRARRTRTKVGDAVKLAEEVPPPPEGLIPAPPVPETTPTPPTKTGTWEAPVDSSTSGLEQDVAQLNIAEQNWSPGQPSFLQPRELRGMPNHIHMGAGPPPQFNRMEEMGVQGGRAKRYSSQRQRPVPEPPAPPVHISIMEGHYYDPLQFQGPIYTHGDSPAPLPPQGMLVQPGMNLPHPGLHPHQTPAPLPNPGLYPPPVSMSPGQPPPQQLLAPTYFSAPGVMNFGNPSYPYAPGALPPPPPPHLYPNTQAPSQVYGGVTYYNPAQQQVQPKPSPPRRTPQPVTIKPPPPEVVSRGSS
UniProt Q5T6V5, sequence (Q5T6V5 whole entry, looked up): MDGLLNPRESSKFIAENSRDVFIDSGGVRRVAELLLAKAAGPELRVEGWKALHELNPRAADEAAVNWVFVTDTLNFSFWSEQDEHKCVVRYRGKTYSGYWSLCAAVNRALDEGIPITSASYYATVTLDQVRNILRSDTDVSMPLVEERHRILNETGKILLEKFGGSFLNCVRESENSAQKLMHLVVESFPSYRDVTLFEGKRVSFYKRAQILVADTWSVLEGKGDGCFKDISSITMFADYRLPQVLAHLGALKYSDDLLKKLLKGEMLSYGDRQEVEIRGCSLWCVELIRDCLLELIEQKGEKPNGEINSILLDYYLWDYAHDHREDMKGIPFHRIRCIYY
UniProt P42575, sequence (P42575 whole entry, looked up): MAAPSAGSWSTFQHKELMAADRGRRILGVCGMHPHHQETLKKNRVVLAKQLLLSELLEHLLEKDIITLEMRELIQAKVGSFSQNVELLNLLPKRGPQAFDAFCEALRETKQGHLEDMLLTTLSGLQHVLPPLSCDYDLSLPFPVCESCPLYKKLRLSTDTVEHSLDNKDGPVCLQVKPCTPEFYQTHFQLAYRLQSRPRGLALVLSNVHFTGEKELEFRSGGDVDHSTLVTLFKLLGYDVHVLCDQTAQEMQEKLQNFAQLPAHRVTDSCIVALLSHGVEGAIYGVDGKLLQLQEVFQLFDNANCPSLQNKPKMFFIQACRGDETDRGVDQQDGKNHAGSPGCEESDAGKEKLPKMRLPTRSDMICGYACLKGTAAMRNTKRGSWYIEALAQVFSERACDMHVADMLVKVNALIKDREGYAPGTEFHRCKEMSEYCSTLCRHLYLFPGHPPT
UniProt P21127, sequence (P21127 whole entry, looked up): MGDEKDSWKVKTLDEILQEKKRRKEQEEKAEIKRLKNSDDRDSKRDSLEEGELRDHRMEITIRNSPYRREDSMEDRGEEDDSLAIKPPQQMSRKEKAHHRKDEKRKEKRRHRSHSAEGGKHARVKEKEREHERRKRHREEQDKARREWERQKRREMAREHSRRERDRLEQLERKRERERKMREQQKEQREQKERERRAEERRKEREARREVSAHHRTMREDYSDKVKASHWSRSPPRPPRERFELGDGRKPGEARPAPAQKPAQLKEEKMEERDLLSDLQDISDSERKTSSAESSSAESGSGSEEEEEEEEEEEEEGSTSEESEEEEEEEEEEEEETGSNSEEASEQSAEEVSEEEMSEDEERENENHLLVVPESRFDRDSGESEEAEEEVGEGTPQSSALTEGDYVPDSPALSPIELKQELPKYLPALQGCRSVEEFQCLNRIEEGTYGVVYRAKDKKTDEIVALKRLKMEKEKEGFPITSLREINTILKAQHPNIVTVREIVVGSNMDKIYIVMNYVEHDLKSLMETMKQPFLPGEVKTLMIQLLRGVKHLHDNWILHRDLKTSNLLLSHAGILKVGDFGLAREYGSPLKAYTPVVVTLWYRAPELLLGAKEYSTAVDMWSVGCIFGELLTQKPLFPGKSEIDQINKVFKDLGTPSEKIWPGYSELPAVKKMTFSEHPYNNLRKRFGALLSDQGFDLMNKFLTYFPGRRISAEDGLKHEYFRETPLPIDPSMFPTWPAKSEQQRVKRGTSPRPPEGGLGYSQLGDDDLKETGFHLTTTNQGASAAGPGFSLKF
UniProt Q8N684, sequence (Q8N684 whole entry, looked up): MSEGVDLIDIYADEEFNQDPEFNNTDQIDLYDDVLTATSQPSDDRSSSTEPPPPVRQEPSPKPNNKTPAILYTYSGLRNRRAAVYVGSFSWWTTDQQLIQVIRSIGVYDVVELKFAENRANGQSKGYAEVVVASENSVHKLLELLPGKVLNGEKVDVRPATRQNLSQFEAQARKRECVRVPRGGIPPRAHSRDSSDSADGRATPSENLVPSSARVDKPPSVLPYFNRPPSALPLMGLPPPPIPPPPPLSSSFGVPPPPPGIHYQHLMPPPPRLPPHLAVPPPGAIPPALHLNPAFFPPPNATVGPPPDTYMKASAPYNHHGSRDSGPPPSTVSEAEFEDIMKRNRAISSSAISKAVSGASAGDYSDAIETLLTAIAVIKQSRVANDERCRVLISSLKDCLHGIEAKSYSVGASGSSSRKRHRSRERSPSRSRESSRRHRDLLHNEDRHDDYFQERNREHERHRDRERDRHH
UniProt P20674, sequence (P20674 whole entry, looked up): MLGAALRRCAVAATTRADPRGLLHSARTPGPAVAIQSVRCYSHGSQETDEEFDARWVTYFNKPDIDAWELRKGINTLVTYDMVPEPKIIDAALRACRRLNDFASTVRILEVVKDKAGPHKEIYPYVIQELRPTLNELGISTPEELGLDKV
UniProt P86791, sequence (P86791 whole entry, looked up): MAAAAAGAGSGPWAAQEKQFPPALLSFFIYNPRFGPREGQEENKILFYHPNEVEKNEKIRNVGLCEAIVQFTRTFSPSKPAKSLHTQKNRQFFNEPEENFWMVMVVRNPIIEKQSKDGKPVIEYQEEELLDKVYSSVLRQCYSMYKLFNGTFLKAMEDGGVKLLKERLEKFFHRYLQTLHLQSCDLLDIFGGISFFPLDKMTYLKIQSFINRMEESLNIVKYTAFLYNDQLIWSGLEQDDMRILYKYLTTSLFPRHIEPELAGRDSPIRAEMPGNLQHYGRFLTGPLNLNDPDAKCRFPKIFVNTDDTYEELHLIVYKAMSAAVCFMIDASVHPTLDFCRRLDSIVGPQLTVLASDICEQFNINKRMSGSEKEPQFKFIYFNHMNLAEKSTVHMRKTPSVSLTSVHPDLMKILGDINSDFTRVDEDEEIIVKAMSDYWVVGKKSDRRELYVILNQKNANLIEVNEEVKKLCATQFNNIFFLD

| Target | log2 fold change [1] | log2 fold change [2] | log2 fold change [3] | log2 fold change [4] | log2 fold change [5] | log2 fold change [6] | log2 fold change [7] | log2 fold change [8] | log2 fold change [9] | log2 fold change [10] | log2 fold change [11] | log2 fold change [12] | log2 fold change [13] | log2 fold change [14] | log2 fold change [15] | log2 fold change [16] | log2 fold change [17] | log2 fold change [18] | log2 fold change [19] | log2 fold change [20] |
| --- | --- | --- | --- | --- | --- | --- | --- | --- | --- | --- | --- | --- | --- | --- | --- | --- | --- | --- | --- | --- |
| CASC3 (UniProt O15234) | -0.228 | 0.537 (active) | -0.412 (active) | 0.243 | 0.065 | 0.484 (active) | -0.088 | -0.067 | -0.025 | -0.094 | -0.064 | -0.069 | -0.064 | 0.481 (active) | 0.031 | 0.511 (active) | -0.079 | -0.069 | 0.004 | 0.084 |
| COCH (UniProt O43405) | -0.051 | -0.05 | -0.033 | -0.016 | -0.052 | 0.059 | 0.154 | -0.053 | 0.052 | -0.042 | 0.076 | -0.17 | 0.2 | -0.288 | 0.179 | -0.262 | -0.069 | -0.005 | 0.07 | -0.062 |
| CCAR1 (UniProt Q8IX12) | 0.004 | -0.238 | 0.034 | -0.016 | 0.012 | -0.263 (active) | -0.063 | 0.067 | -0.03 | -0.102 | 0.036 | 0.036 | -0.055 | -0.033 | -0.112 | -0.095 | 0.079 | 0.019 | -0.091 | 0.122 |
| CDK5RAP1 (UniProt Q96SZ6) | 0.005 | 0.041 | 0.033 | 0.031 | -0.006 | 0.033 | 0.003 | -0.025 | 0.05 | 0.048 | -0.052 | -0.058 | 0 | -0.008 | 0.175 | -0.006 | 0.044 | 0.017 | 0.031 | -0.03 |
| CCNT1 (UniProt O60563) | -0.124 | -0.088 | -0.098 | 0.13 | -0.076 | -0.1 | -0.075 | 0.076 | 0.181 | -0.277 | 0.062 | 0.036 | 0.027 | -0.272 | -0.016 | -0.301 | -0.051 | -0.122 | 0.142 | -0.093 |
| CSTF2 (UniProt P33240) | 0.016 | 0.075 | 0.14 | -0.042 | 0.029 | 0.048 | 0.033 | -0.011 | 0.028 | 0.068 | -0.05 | -0.061 | -0.029 | 0.074 | 0.007 | 0.047 | -0.011 | -0.014 | 0.028 | -0.046 |
| CDK11B (UniProt P21127) | 0.025 | 1.24 (active) | 0.052 | 0.166 | 0.099 | 0.105 | 0.018 | 0.007 | 0 | 0.022 | 0.027 | -0.009 | 0.106 | -0.038 | 0.014 | -0.036 | 0.007 | 0.228 | 0.104 | 0.085 |
| COX5A (UniProt P20674) | -0.011 | 0.245 | 0.109 | -0.092 | 0.249 | 0.12 | 0.029 | 0.011 | -0.039 | 0.411 (active) | -0.079 | -0.003 | 0.067 | -0.023 | 0.06 | -0.067 | 0.109 | 0.422 (active) | 0.103 | 0.021 |
| CHP1 (UniProt Q99653) | 0.025 | 0.109 | -0.061 | -0.027 | 0.044 | 0.022 | 0.075 | -0.026 | -0.021 | 0.25 | 0 | -0.087 | 0.014 | 0.019 | 0.042 | 0.004 | 0.043 | -0.116 | 0.072 | 0.037 |
| CASP2 (UniProt P42575) | 0.004 | -0.062 | 0.023 | -0.002 | 0.061 | -0.071 | 0.083 | 0.05 | 0.077 | 0.039 | 0.041 | -0.035 | -0.037 | 0.076 | -0.165 | 0.114 | 0.105 | -0.056 | -0.118 | 0.006 |
| COA6 isoform 2 (UniProt Q5JTJ3) | 0.026 | -0.001 | -0.07 | -0.155 | 0.068 | 0.082 | 0.109 | 0.159 | 0 | 0.035 | -0.093 | 0.002 | -0.064 | 0.02 | -0.017 | 0.012 | -0.097 | 0.035 | -0.008 | 0.041 |
| C9orf64 (UniProt Q5T6V5) | 0.049 | -0.329 | 0.091 | 0 | 0.096 | -0.128 | -0.012 | 0.097 | -0.005 | -0.207 | 0.031 | 0.218 | -0.045 | -0.094 | -0.197 | -0.04 | 0.079 | 0.085 | -0.163 | 0.282 |
| CPSF7 isoform 3 (UniProt Q8N684) | -0.016 | 0.013 | 0.026 | -0.05 | 0.017 | -0.004 | -0.012 | 0.018 | -0.014 | 0.09 | 0.07 | -0.107 | 0.028 | -0.552 (active) | 0.012 | 0.044 | 0.003 | -0.027 | -0.048 | -0.048 |
| CCZ1 (UniProt P86791) | 0.022 | -0.278 (active) | 0.009 | 0.005 | -0.053 | -0.081 | -0.039 | 0.006 | -0.036 | -0.162 | -0.127 | 0.007 | 0.024 | -0.022 | -0.057 | -0.098 | 0.021 | 0.025 | 0.043 | 0.038 |
| CLUH, A0A494C0R8 | 0.055 | -0.575 (active) | 0.205 | 0.037 | 0.646 (active) | -0.214 | -0.11 | -0.031 | 0.113 | -0.028 | 0.016 | -0.445 | 0.264 | 0.015 | -0.051 | 0 | -0.018 | 0.532 (active) | 0.145 | 0.072 |
